Source: PubChem
Sampled rows, rich in hits. Any-hit rate of the full collection: about 7.4%.
3T3 cytotox: cytotoxic compounds in NIH 3T3 cells. NIH 3T3 viability, CellTiter-Glo ATP luminescence, 48-72 h. Potency, µM (highest dose often 96.7 µM), for the others: at the highest dose activity change, negative = cytotoxicity, usual class: inhibitors. 94,000 compounds, 4.3% hits. AID 1345082; also: % is scaled to controls: 0 for no effect and ±100 for the full control effect; nearly all actives have a fitted effect of over 55% in size
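Luminescent ATP readout (CellTiter-Glo, 10 min RT) after 48 or 72 hr compound exposure of NIH 3T3 cells seeded at 400 cells/well in 1536-well format; quantitative HTS.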
HEK cytotox: cytotoxic compounds in HEK 293 cells; HEK 293 viability, ATP luminescence (CellTiter-Glo), 48-72 h; Potency, µM (doses to about 115 µM), for the others: at the top dose activity change, negative = cytotoxicity, usual class: inhibitors; 94,000 compounds, 6.6% hits; also: % is scaled to controls: 0 for no effect and ±100 for the full control effect; nearly all actives have a fitted effect of over 60% in size
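Viability of HEK 293 cells, plated at 250 cells/well, was judged by cellular ATP after compound treatment for 48 or 72 hr. Luminescence was imaged 10 min after CellTiter-Glo addition at room temperature.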
HEK293 viab: reduces viability of HEK-293 SNCA reporter cells; AID 1671193; 150,000 compounds, 0.12% hits; Potency, µM (series often up to 57.1 µM), for inactives: at the top dose activity change, negative = cytotoxicity, most hits filed as cytotoxic; HEK-293-SNCA-luc viability, GF-AFC fluorescence, 24 h;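 also: 0% = DMSO-treated cells and -100% = medium-only wells without cells; nearly all actives have a fitted effect of over 30% in size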
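HEK-293-SNCA-luc cells (1500/well) plated 24 h, then exposed 24 h to a dilution series; GF-AFC added 30 min at 37C, fluorescence 405/540 nm; normalised to medium-only and DMSO wells, Hill fit.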
NPR1 antag: human Npr1 receptor antagonism | P16066 | HEK293 hNpr1 GloSensor cGMP, ANP-stimulated luminescence | Potency, µM (highest dose often 46.3 µM), without a hit: top-dose activity change, negative = inhibition, actives largely listed as inhibitors | 76,000 compounds, 1.6% hits | AID 1347048; calls by dose curve; also: % is scaled to controls: 0 for no effect and ±100 for the full control effect; nearly all actives have a fitted effect of over 60% in size
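Compound pre-incubated 30 min at room temperature on GloSensor-loaded HEK293 cells stably carrying hNpr1 and the pGS-40F cGMP biosensor. Stimulation uses hNppA at 0.1 nM final; luminescence is taken at baseline and 20 min post-agonist.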
SNCA expr inh: inhibitors of alpha-synuclein (SNCA) gene expression. HEK-293 SNCA-luciferase knock-in, luminescence, 24 h. Potency, µM (highest dose often 57.2 µM), inactives show at the highest dose activity change, negative = inhibition, most hits filed as inhibitors. 140,000 compounds, 0.17% hits;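 also: plate controls were DMSO cells for no effect and cell-free wells for full effect; nearly all actives have a fitted effect of over 45% in size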
Luciferase inh: blocks purified firefly luciferase enzyme activity. P08659. purified P. pyralis luciferase, luminescence, biochemical. Potency, µM (series often up to 115 µM), usual class: inhibitors. 76,000 compounds, 2.5% hits; also: % is scaled to controls: 0 for no effect and ±100 for the full control effect; nearly all actives have a fitted effect of over 65% in size
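Purified 10nM P. pyralis luciferase with 10uM D-luciferin and 10uM ATP in 50mM Tris acetate pH 7.5, 10mM Mg acetate, 0.01% Tween-20, 0.05% BSA. qHTS titration; luminescence read by CCD imager.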
Npr1 antag conf: hNpr1 antagonism, confirmation assay | shares compounds with NPR1 antag | HEK293 hNpr1 cGMP GloSensor luminescence, ANP-stimulated | Potency, µM (highest dose often 57.6 µM), for the others: at the top dose activity change, negative = inhibition, most hits filed as inhibitors | 1,400 compounds, 76% hits; calls by dose curve; also: nearly all actives have a fitted effect of over 70% in size
NPR2 antag: hNpr2 antagonism, selectivity versus Npr1 | 1,400 compounds, 67% hits | shares compounds with NPR1 antag | HEK293 hNpr2 GloSensor cGMP luminescence, CNP-stimulated | Potency, µM (highest dose often 57.6 µM), for inactives: top-dose activity change, negative = inhibition, most hits filed as inhibitors; calls by dose curve; also: nearly all actives have a fitted effect of over 70% in size
FLuc counter: FLuc enzyme inhibition, Npr1 counter-screen | shares compounds with NPR1 antag | purified FLuc enzyme, luminescence, Km substrate | Potency, µM (highest dose often 57.6 µM), without a hit: at the top dose activity change, negative = inhibition, usual class: inhibitors | 1,400 compounds, 0.7% hits; also: 0% is about no effect
GloSensor cGMP: control cell line activity, Npr1 antagonist counter-screen | 1,400 compounds, 69% hits | Potency, µM (doses to about 57.6 µM), for the others: at the top dose activity change, negative = inhibition, hits mostly inhibitors | shares compounds with NPR1 antag | HEK293 GloSensor cGMP, SNP-stimulated, luminescence | AID 1347051; calls by dose curve; also: % is scaled to controls: 0 for no effect and ±100 for the full control effect; nearly all actives have a fitted effect of over 70% in size
* hit, by the source's call; i = inactive; u = inconclusive; x = no result shown; [ ] = dose if it differs, or a comment. Unless noted, calls follow the shape of the dose curve; as a rule, active = well fitted curve in the direction sought with a large enough effect; inconclusive = small, poorly fitted or top-dose-only effect, or another doubt; inactive = no such curve, though single readings can be large; an effect the other way counts as inactive or inconclusive. Potency is read from the fitted curve at half-maximal effect.

SMILES	3T3 cytotox	HEK cytotox	HEK293 viab	NPR1 antag	SNCA expr inh	Luciferase inh	Npr1 antag conf	NPR2 antag	FLuc counter	GloSensor cGMP
Cc1ccccc1C(=O)N1CCN(C(=O)c2nnn3c2COC(c2ccc(Cl)cc2)C3)CC1 (stereo not given)	u	u	-17.4%	u	-22.7%	i	27.3µM*	u	1.0%	u
COc1ccc(CN2CCN3C(=O)N(Cc4ccc(OC)cc4)C[C@H]3C2)cc1	u	u	-0.6%[87.6 µM]	14.1µM*	u	i	12.5µM*	17.7µM*	-15.2%[86.2 µM]	14µM*
O=C(c1cocn1)N1CCNc2cnc(Nc3cccc(C(F)(F)F)c3)nc2C1	u	70.8µM*	-14.6%[87.6 µM]	31.6µM*	-10.5%[87.6 µM]	i	35.3µM*	35.3µM*	-1.5%[86.2 µM]	31.4µM*
Cc1ccccc1-c1cnc2[nH]cc(CC(=O)NC(C)C)c2c1	u	u	2.4%[87.6 µM]	28.2µM*	-8.6%[87.6 µM]	i	31.4µM*	31.4µM*	5.3%[86.2 µM]	35.3µM*
CSc1ccc(-c2cccc(C(=O)NCC(=O)N(C)C)c2)cc1	u	u	-0.9%[87.6 µM]	x	34.0%[87.6 µM]	x	x	x	x	x
CCCc1cc(C(=O)N2CCC(=O)N(Cc3ccccc3)C(CC)C2)ccn1 (stereo not given)	u	u	0.4%	11.2µM*	-26.5%	i	9.68µM*	12.2µM*	-1.6%	10.9µM*
COc1ccc(C2Cn3nnc(C(=O)N4CCN(C(=O)Cc5ccc(F)cc5)CC4)c3CO2)cc1 (stereo not given)	-10.4%	u	-10.0%	8.91µM*	u	i	13.7µM*	15.3µM*	-0.5%	13.7µM*
CC(C)c1noc(-c2cn(C3CCN(C(=O)c4ccc(Cl)s4)C3)nn2)n1 (stereo not given)	u	u	-3.8%	8.91µM*	-25.5%	i	12.2µM*	12.2µM*	-1.4%	13.7µM*
COc1cccc(CN2CCc3c(cc(C(=O)N4CCOCC4)n3C)C2)c1	-8.0%	-9.4%	-3.0%	0.3%	3.9%	i	x	x	x	x
COc1ccc(C)cc1NC(=O)Cn1c(N(C)Cc2ccccc2)nc(C)cc1=O	-32.3%	u	8.4%	12.6µM*	-13.4%	i	24.3µM*	24.3µM*	0.0%	30.6µM*
COc1cc(Cl)ccc1C(=O)NC1CCN(c2cc(C(F)(F)F)nc(C)n2)CC1	u	u	-15.8%	u	u	i	21.7µM*	21.7µM*	1.7%	19.3µM*
O=C(NCC1CCCCC1)c1cn2cc(-c3ccccc3)sc2n1	u	u	10.2%	x	-9.6%	x	x	x	x	x
O=C(CC(c1ccccc1)c1ccc(Cl)cc1)N1CCOCC1 (stereo not given)	-19.1%	u	-12.6%	-18.8%	-8.0%	i	x	x	x	x
COc1ccc(-c2cc(N3CCCN(C(=O)c4cccc(Br)c4)CC3)n[nH]2)cc1	u	u	-20.9%	u	13.2%	i	u	13.7µM*	-8.6%	-21.5%
COCCN1CCCC2(CCN(c3nc(C)nc4sccc34)C2)C1=O (stereo not given)	u	-34.2%	-3.5%	u	-0.9%	i	24.3µM*	u	-1.3%	24.3µM*
COc1ccc([C@H]2Cc3cccc(O)c3C(=O)O2)cc1OC	x	x	-4.2%	x	x	x	x	x	x	x
Cc1nn2c(c1-c1ccccc1-c1ccccc1)N(CCC(C)C)CCC2	8.91µM*	7.94µM*	u	1.58µM*	1.12µM*	i	0.994µM*	1.57µM*	-13.5%[86.2 µM]	0.789µM*
COc1cccc(CN2CC[C@H](c3nc4ccccc4[nH]3)C2)c1	-17.9%[138 µM]	u	-2.5%[87.6 µM]	2.5%[70.6 µM]	14.2%[87.6 µM]	i	x	x	x	x
O=C(Nc1ccccc1)c1cc2n(n1)CC(c1ccc(Cl)cc1)OC2 (stereo not given)	-26.3%	u	-5.0%	12.6µM*	-15.7%	i	u	u	-1.4%	u
COc1ccc(CN2C[C@H]3CN(Cc4ccc(S(C)(=O)=O)cc4)CCN3C2=O)cc1	-23.3%[138 µM]	u	-1.3%[87.6 µM]	u	3.1%[87.6 µM]	i	x	x	x	x
Cn1cccc1-c1noc(C2CCN(C(=O)c3cccc(C#N)c3)C2)n1 (stereo not given)	-24.7%	u	-8.2%	x	-19.9%	x	x	x	x	x
CCC(=O)N1CCc2sc(C(=O)NC3CCN(Cc4ccccc4)CC3)cc2C1	-24.3%	u	8.2%	-20.4%	3.6%	i	x	x	x	x
O=C(N[C@H]1CO[C@H]2[C@@H]1OC[C@@H]2Nc1nccc(-c2ccc(-c3ccccc3)cc2)n1)C1CCCCC1	u	u	-16.4%	u	-7.7%	i	27.3µM*	u	0.8%	21.7µM*
CCCCCCN(CCC(=O)NCCc1ccccc1)C(=O)c1cc(C)oc1C	u	8.91µM*	-13.7%	15.8µM*	51.0%	i	u	u	-21.1%	u
O=C1NC2(CCN(Cc3ccsc3)C2)Oc2ccccc21 (stereo not given)	-27.3%[138 µM]	-29.3%[172 µM]	6.2%[87.6 µM]	15.1%[70.6 µM]	74.5%[87.6 µM]	i	x	x	x	x
CC(C)c1nc2c(c(-c3ccc(Cl)cc3)n1)CCN(Cc1ccc(N(C)C)cc1)CC2	-7.5%	-29.6%	-4.9%	x	u	x	x	x	x	x
O=C(c1ccc(Cl)cc1)N1CCNc2cnc(Nc3ccccc3)nc2C1	u	u	-14.3%[87.6 µM]	31.6µM*	-7.3%[87.6 µM]	i	35.3µM*	35.3µM*	-2.3%[86.2 µM]	35.3µM*
COCCn1ncc(N2CCC(C(=O)Nc3ccc(-c4nc5c(C)cccc5[nH]4)cc3)C2)cc1=O (stereo not given)	-11.9%	i	-0.9%	x	10.7%	x	x	x	x	x
